Unmarked numbers belong to inactive results. Records with an inconclusive call do not appear. Entries that show only a call come without a potency. Calls of active or inactive are those of the source. Calls come from the whole dose curve; as a rule, active = well fitted curve in the direction sought with a large enough effect; inconclusive = small, poorly fitted or top-dose-only effect, or another doubt; inactive = no such curve, though single readings can be large; an effect the other way counts as inactive or inconclusive.
Experiments:
[1] = Primary fluorescence-based thiol-reactive (MSTI) qHTS assay for identification of artifact compounds. (AID 1845221); note: nearly all actives have a fitted effect of over 65% in size; note: potency is the fitted concentration of half-maximal effect;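 for activity change, negative = thiol reactive: series mostly up to about 54 µM; thiol-reactive compounds lower the probe fluorescence signal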
In short: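 In PBS pH 7.4 with 2% DMSO, each compound met 4 uM MSTI for one hour at ambient temperature, shielded from light, before fluorescence detection.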

[2] = test system: Nanoluciferase (engineered Oplophorus gracilirostris luciferase); test: Primary Nanoluciferase (NLuc) qHTS assay for identification of artifact compounds. (AID 1845222);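 note: NLuc secreted into diluted conditioned medium of S16 cells; series mostly up to about 54 µM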
In short: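 NLuc from S16 cell medium (1:55) plus test compounds, 15 min, room temperature. Luminescence after Nano-Glo (1:100) addition, 5 min.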

[3] = Primary redox qHTS assay for identification of artifact compounds. (AID 1845223); note: potency is the fitted concentration of half-maximal effect
In short: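 Amplex Red (25 uM) and HRP (250 mU/mL) in HBSS, with compounds for 15 min, then 250 uM DTT for 30 min, room temperature, dark. Fluorescence 525/598 nm read; normalized to DMSO and 10 uM DA3003; Hill fit.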

Structure (SMILES) | Potency [1] | Potency [2] | Potency [3] | activity change, negative = thiol reactive [1] | activity, negative = inhibition [2] | redox activity (% of DA3003) [3]
CC(=O)NC1CC(=O)C23C(=O)NC(Cc4c[nH]c5ccccc45)C2C(C)=C(C)C(O)C3/C=C/CC(C)/C=C(/C)C(O)C1O (stereo unspecified) | inactive | inactive | inactive | – | – | –
C=C1CC[C@@H]2[C@](C)(CO)[C@H](O[C@@H]3O[C@H](CO)[C@@H](O)[C@H](O)[C@H]3O)CC[C@@]2(C)[C@@H]1C/C=C1/C(=O)OC[C@H]1O | 6.53 µM (active) | inactive | inactive | – | – | –
CC(C)C1NC(=O)C(CC2(O)c3ccccc3N3C(=O)C(Cc4ccccc4)NC32)NC1=O (stereo unspecified) | inactive | inactive | inactive | – | – | –
O=C(c1c2ccccc2cc2ccccc12)N1CCC(N2CCC[C@@H](C(=O)N3CCOCC3)C2)CC1 | inactive | inactive | inactive | – | – | –
CC1C(O)C(O)C2C(C(=O)OCCc3ccc(O)cc3)=COC(O[C@@H]3O[C@H](CO)[C@@H](O)[C@H](O)[C@H]3O)C12 (stereo partly specified) | 1.84 µM (active) | inactive | inactive | – | – | –
C/C=C(\C)C(=O)OC[C@H]1O[C@@H](O[C@H]2[C@@H](O[C@H]3O[C@H](COC(=O)/C(C)=C/C)[C@@H](O)[C@H](O)[C@H]3O[C@@H]3O[C@H](COC(=O)/C(C)=C/C)[C@@H](O)[C@H](OC(=O)/C(C)=C/C)[C@H]3O)O[C@H](COC(=O)/C(C)=C/C)[C@@H](O)[C@@H]2O)[C@H](O)[C@@H](O)[C@@H]1O | – | – | – | 8.85% [at 11.5 µM] | 0.483% [at 11.6 µM] | -2.39% [at 11.5 µM]
COc1cncc(C#Cc2ccccn2)c1 | inactive | inactive | inactive | – | – | –
C=C1C[C@H](O)[C@@H](O)[C@@]2(C)C1[C@@H](O)[C@H]1OC(=O)C3[C@@H](C)[C@@H](O)[C@H](O)C2[C@]31C (stereo partly specified) | inactive | inactive | inactive | – | – | –
O=C(OCc1ccccc1O[C@@H]1O[C@H](CO)[C@@H](O)[C@H](O)[C@H]1O)C1(O)C=CCCC1O (stereo partly specified) | 5.82 µM (active) | inactive | inactive | – | – | –
NC(=O)C(O[C@@H]1O[C@H](CO[C@@H]2O[C@H](CO)[C@@H](O)[C@H](O)[C@H]2O)[C@@H](O)[C@H](O)[C@H]1O)c1ccccc1 (stereo partly specified) | inactive | inactive | inactive | – | – | –
COc1cc([C@H]2OC[C@](O)(Cc3ccc(O[C@@H]4O[C@H](CO)[C@@H](O)[C@H](O)[C@H]4O)c(OC)c3)[C@@H]2CO)ccc1O | inactive | inactive | inactive | – | – | –
CC1CCC2(C(=O)OC3OC(CO)C(O)C(O)C3O)CCC3(C)C(=CCC4C5(C)CCC(O)C(C)(CO)C5CCC43C)C2C1(C)O (stereo unspecified) | inactive | inactive | inactive | – | – | –
CC[C@H](NC(=O)c1c(O)c(-c2ccccc2)nc2ccccc12)c1ccccc1 | 2.67 µM (active) | inactive | inactive | – | – | –
CC1=CCC2C(C)(C)CCCC2(C)C1CC12OC1C(O)C(CO)=CC2O (stereo unspecified) | inactive | inactive | inactive | – | – | –
CC[C@@H]1C(=O)O[C@]23C=C[C@@H]4C(C(=O)OC)=CO[C@H](O[C@@H]12)[C@@H]43 | 10.6 µM (active) | inactive | inactive | – | – | –
CC1CCC2(C)CCC3(C)C(=CCC4C5(C)CCC(O)C(C)(C(=O)O)C5CCC43C)C2C1C (stereo unspecified) | inactive | inactive | inactive | – | – | –
COC(=O)C1=CO[C@@H](O[C@@H]2O[C@H](CO)[C@@H](O)[C@H](O)[C@H]2O)[C@H]2[C@@H]1[C@H](O)[C@H](O)[C@]2(C)O | 13 µM (active) | inactive | inactive | – | – | –
Cc1ccccc1NC(=O)Nc1ccc(CN2C(=O)N([C@@H](CC(C)C)C(=O)N[C@@H](CC(=O)O)c3ccccc3)C(=O)C2(C)C)cc1 | inactive | inactive | inactive | – | – | –
OC[C@@]1(O)CO[C@@H](OC[C@H]2O[C@@H](OCc3ccccc3)[C@H](O)[C@@H](O)[C@@H]2O)[C@@H]1O | inactive | inactive | inactive | – | – | –
COc1cc(C2CC(=O)Nc3c2cc(Br)c2ccccc32)cc(OC)c1OC (stereo unspecified) | inactive | inactive | inactive | – | – | –
C/C(=C\CCC1(C)C2CC3C(C2)C31C)C(=O)O (stereo unspecified) | inactive | inactive | inactive | – | – | –
CC(C)c1c(NC(=O)Nc2ccc(Cl)cc2)c(=O)n(-c2ccccc2)n1C | inactive | inactive | inactive | – | – | –
C=C1C(OC(C)=O)CCC2(C)CC3(O)OC(=O)C(C)=C3CC12 (stereo unspecified) | inactive | inactive | inactive | – | – | –
COc1cccc(C(=O)NCCNc2nc3cc(C)cc(C)c3cc2C#N)c1 | inactive | inactive | inactive | – | – | –
CC1(C)OC(=O)C=C[C@@]2(C)C1CC(=O)[C@]1(C)C2CC[C@@]2(C)[C@H](c3ccoc3)OC(=O)[C@H]3O[C@]321 (stereo partly specified) | inactive | inactive | inactive | – | – | –
C=CCC/C=C/C#CCCCCCCCC[C@H]1C(=O)O[C@H](C)[C@@H]1O | inactive | inactive | inactive | – | – | –

Structure (SMILES) | Potency [1] | Potency [2] | Potency [3] | activity change, negative = thiol reactive [1] | activity, negative = inhibition [2] | redox activity (% of DA3003) [3]
CCCO[C@@H]1O[C@H](CO)[C@@H](O)[C@H](O)[C@H]1O[C@@H]1OC[C@@H](O)[C@H](O)[C@H]1O | inactive | inactive | inactive | – | – | –
NC(=O)[C@@H]1CC[C@H](c2ccc(OCc3ccccc3F)cc2)N1 | inactive | inactive | inactive | – | – | –
C[C@@H]1CC[C@]2(C(=O)O[C@@H]3O[C@H](CO[C@@H]4O[C@H](CO)[C@@H](O[C@@H]5O[C@@H](C)[C@H](O)[C@@H](O)[C@H]5O)[C@H](O)[C@H]4O)[C@@H](O)[C@H](O)[C@H]3O)CC[C@]3(C)C(=CCC4[C@@]5(C)C[C@@H](O)[C@H](O)[C@@](C)(CO)C5CC[C@]43C)C2[C@H]1C (stereo partly specified) | – | – | – | 329% [at 11.5 µM] | 0% [at 11.6 µM] | 3.39% [at 11.5 µM]
Cc1onc(-c2ccccc2Cl)c1C(=O)N(C)c1ccc(Cl)cc1 | inactive | inactive | inactive | – | – | –
C=C1C(OC(C)=O)C(=O)C2C(C)(C)C(O)CCC2(C)C1CC(OC(C)=O)/C(C)=C/COC(C)=O (stereo unspecified) | inactive | inactive | inactive | – | – | –
c1cc(-c2cc(C3CCNCC3)[nH]n2)ccn1 | inactive | inactive | inactive | – | – | –
O=C(O)CCc1ccc(NCc2cccc3c2CCCN3CCOc2ccccc2)cc1F | 1.5 µM (active) | inactive | inactive | – | – | –
C/C=C(\C)C(=O)OC[C@H]1O[C@H](O[C@H]2O[C@H](CO)[C@@H](O)[C@H](O)[C@H]2O[C@@H]2O[C@H](CO)[C@@H](O)[C@H](O)[C@H]2O)[C@H](O[C@@H]2O[C@H](CO)[C@@H](O)[C@H](O)[C@H]2O)[C@@H](O)[C@@H]1O | inactive | inactive | inactive | – | – | –
C=C(C)[C@@H]1CC[C@]2(C)CC[C@]3(C)C(CCC4[C@@]5(C)CC[C@H](O)C(C)(C)C5CC[C@]43C)C12 (stereo partly specified) | inactive | inactive | inactive | – | – | –
NC[C@@H]1O[C@@H](O[C@@H]2[C@@H](O[C@@H]3O[C@H](CO)[C@@H](O)[C@H]3O)[C@H](O)[C@@H](N)C[C@H]2N)[C@@H](N)[C@H](O)[C@H]1O | – | – | – | -13.5% [at 11.5 µM] | 0% [at 11.6 µM] | -8.2% [at 11.5 µM]
COc1ccc(-n2[nH]c3c(cnc4ccccc43)c2=O)cc1 | 4.74 µM (active) | inactive | inactive | – | – | –
O=C(NC/C=C/CN1CCN(c2cccc(Cl)c2Cl)CC1)c1ccc(-c2ccccn2)cc1 | inactive | inactive | inactive | – | – | –
CC1CCC2(C(=O)O)CCC3(C)C(=CCC4C5(C)C[C@@H](O)[C@@H](O)C(C)(CO)C5CCC43C)C2C1(C)O (stereo partly specified) | inactive | inactive | inactive | – | – | –
CCCc1[nH]nc2c1C(c1cc(Cl)cc(Cl)c1O)C(C#N)=C(N)O2 (stereo unspecified) | inactive | inactive | 11.9 µM (active) | – | – | –
O=C(OC1C=C(CO)C2C(OC3OC(CO)C(O)C(O)C3O)OC=CC12O)c1ccc(O)cc1 (stereo unspecified) | 3.27 µM (active) | inactive | inactive | – | – | –
CC(/C=C/C=C(\C)C(=O)O[C@@H]1O[C@H](CO[C@@H]2O[C@H](CO)[C@@H](O)[C@H](O)[C@H]2O)[C@@H](O)[C@H](O)[C@H]1O)=C\C=C\C=C(C)\C=C\C=C(/C)C(=O)O[C@@H]1C[C@](O)(C(=O)O)C[C@@H](O)[C@H]1OC(=O)/C=C/c1ccc(O)c(O)c1 | 0.45 µM (active) | – | – | – | -29.7% [at 11.6 µM] | -7.98% [at 11.5 µM]
O=C(O)CC(CCc1ccccc1)OC1OC(CO)C(O)C(O)C1O (stereo unspecified) | 5.21 µM (active) | inactive | inactive | – | – | –
C[C@@H]1CC2OC(=O)C3=C2C(CCC3O)[C@@]12C[C@@H](c1ccoc1)OC2=O (stereo partly specified) | inactive | inactive | inactive | – | – | –
N#Cc1cccc(-c2nc(-c3cccnc3)no2)c1 | inactive | inactive | inactive | – | – | –
COc1ccc(OC2OC(CO[C@@H]3O[C@@H](C)[C@H](O)[C@@H](O)[C@H]3O)C(O)C(O)C2O)cc1OC (stereo partly specified) | 2.32 µM (active) | inactive | inactive | – | – | –
Cc1ccccc1-c1cc(N2CCN(C)CC2)ncc1N(C)C(=O)C(C)(C)c1cc(C(F)(F)F)cc(C(F)(F)F)c1 | inactive | inactive | inactive | – | – | –
CC1(C)CC[C@]2(C(=O)O)CC[C@]3(C)C(=CCC4[C@@]5(C)CC[C@H](O[C@@H]6O[C@H](C(=O)O)[C@@H](O)[C@H](O)[C@H]6O)C(C)(C)C5CC[C@]43C)C2C1 (stereo partly specified) | inactive | inactive | inactive | – | – | –
CNc1nc(Nc2cn(C(C)(C)C#N)nc2C)ncc1C(F)(F)F | inactive | inactive | inactive | – | – | –
C=C1C(O)CCC2(C)CC3(OC)OC(=O)C(C)=C3CC12 (stereo unspecified) | inactive | inactive | inactive | – | – | –
CC(=C\C(C)O)/C=C(\C)C(=O)CC1CC(CC(N)=O)CC(=O)O1 (stereo unspecified) | inactive | inactive | inactive | – | – | –
CN[C@H](CNC(=O)N1CCC[C@@H]([C@@H](OCCNC(=O)OC)c2cccc(Cl)c2)C1)C[C@H]1CCCOC1 | inactive | inactive | inactive | – | – | –
